Some compounds were tested as several samples or in several runs, with calls that do not always agree. Activity calls are given as the source filed them. The call rests on the fitted dose curve.

One may read the AC50 as the concentration at which the activity in the assay is half-maximal.

For this experiment the following is noted: Ebola virus entry assay, green fluorescence channel.
Regarding `CN1[C@@H]2CC[C@H]1CC(OC(c1ccccc1)c1ccccc1)C2` (stereo partly specified), the AC50 was 3.06 µM (active).

As to `COc1cc2c(c(OC)c1OC)-c1ccc(OC)c(=O)cc1[C@@H](NC(C)=O)CC2`, the AC50 was 0.0968 µM (active). Same read-out and setting: in the case of `CN(C)CCOc1ccc(/C(=C(/CCCl)c2ccccc2)c2ccccc2)cc1` it was 1.93 µM (active). As for `CNCCCC12CCC(c3ccccc31)c1ccccc12`, the AC50 was 6.85 µM (active). The same measure, in the same setting: in the case of `COC(=O)Nc1nc2ccc(C(=O)c3cccs3)cc2[nH]1` it was 0.685 µM (active); in that of `CN(C)CCCN1c2ccccc2CCc2ccc(Cl)cc21`, 7.69 µM (active); in that of `CC[C@]1(O)C[C@H]2CN(CCc3c([nH]c4ccccc34)[C@@](C(=O)OC)(c3cc4c(cc3OC)N(C=O)[C@H]3[C@@](O)(C(=O)OC)[C@H](OC(C)=O)[C@]5(CC)C=CCN6CC[C@]43[C@@H]65)C2)C1`, 0.217 µM (active). The same measure, in the same setting: in the case of `CC[C@H]1OC(=O)[C@H](C)[C@@H](O[C@H]2C[C@@](C)(OC)[C@@H](O)[C@H](C)O2)[C@H](C)[C@@H](O[C@@H]2O[C@H](C)C[C@H](N(C)C)[C@@H]2O)[C@](C)(O)C[C@@H](C)CN(C)[C@H](C)[C@@H](O)[C@]1(C)O` it was 7.69 µM (active).

As for `CCN(CC)CCNC(=O)c1c(C)[nH]c(/C=C2\C(=O)Nc3ccc(F)cc32)c1C`, the result was inactive. With `CC/C(=C(\c1ccccc1)c1ccc(OCCN(C)C)cc1)c1ccccc1`, the molecule was classed as inactive and the AC50 was 1.53 µM (active). For the molecule `CCCCc1oc2ccc(NS(C)(=O)=O)cc2c1C(=O)c1ccc(OCCCN(CCCC)CCCC)cc1`, the outcome was inactive. Turning to `CN1CCC[C@@H]1CCO[C@](C)(c1ccccc1)c1ccc(Cl)cc1`, the AC50 is 1.93 µM (active). Turning to `CCCSc1ccc2nc(NC(=O)OC)[nH]c2c1`, the molecule was called inactive. For `CCC1=C[C@@H]2CN(C1)Cc1c([nH]c3ccccc13)[C@@](C(=O)OC)(c1cc3c(cc1OC)N(C)[C@H]1[C@@](O)(C(=O)OC)[C@H](OC(C)=O)[C@]4(CC)C=CCN5CC[C@]31[C@@H]54)C2`, the AC50 is 0.109 µM (active). Regarding `COc1cccc2c1C(=O)c1c(O)c3c(c(O)c1C2=O)C[C@@](O)(C(C)=O)C[C@H]3O[C@H]1C[C@H](N)[C@H](O)[C@H](C)O1`, the molecule was called inactive.

Turning to `COC(=O)Nc1nc2ccc(C(=O)c3ccccc3)cc2[nH]1`, the AC50 was 6.11 µM (active). `CO[C@H]1C[C@@H]2CC[C@@H](C)[C@@](O)(O2)C(=O)C(=O)N2CCCC[C@@H]2C(=O)O[C@H]([C@H](C)C[C@@H]2CC[C@H](OCCO)[C@H](OC)C2)CC(=O)[C@H](C)C=C(C)[C@@H](O)[C@@H](OC)C(=O)[C@H](C)C[C@H](C)C=CC=CC=C1C`: the result was inactive. In the case of `CO[C@H]1C[C@@H]2CC[C@@H](C)[C@@](O)(O2)C(=O)C(=O)N2CCCC[C@@H]2C(=O)O[C@H]([C@@H](C)C[C@@H]2CC[C@H](O)[C@H](OC)C2)CC(=O)[C@H](C)C=C(C)[C@@H](O)[C@@H](OC)C(=O)[C@H](C)C[C@H](C)C=CC=CC=C1C`, the AC50 is 17.7 µM (active). For `CCCNCC(O)COc1ccccc1C(=O)CCc1ccccc1` (stereo unspecified), the molecule was called inactive. Turning to `C[C@]12CC[C@@H]3c4ccc(O)cc4C[C@@H](CCCCCCCCCS(=O)CCCC(F)(F)C(F)(F)F)[C@H]3[C@@H]1CC[C@@H]2O` (stereo partly specified), the AC50 was 3.06 µM (active). For `C[C@@H]1O[C@@H](O[C@H]2CC[C@@]3(C)[C@H](CC[C@@H]4[C@H]3C[C@@H](O)[C@]3(C)[C@@H](C5=CC(=O)OC5)CC[C@]43O)C2)C[C@H](O)[C@@H]1O[C@H]1C[C@H](O)[C@H](O[C@H]2C[C@H](O)[C@@H](O)[C@@H](C)O2)[C@H](C)O1` (stereo in doubt), the AC50 is 0.112 µM (active). Still for that read-out and setting: in the case of `CC[C@]1(O)C[C@@H]2CN(CCc3c([nH]c4ccccc34)[C@@](C(=O)OC)(c3cc4c(cc3OC)N(C)[C@H]3[C@@](O)(C(=O)OC)[C@H](OC(C)=O)[C@]5(CC)C=CCN6CC[C@]43[C@@H]65)C2)C1` it was 0.137 µM (active); in that of `CC[C@H]1OC(=O)[C@H](C)[C@@H](O[C@H]2C[C@@](C)(OC)[C@@H](O)[C@H](C)O2)C(C)[C@@H](O[C@@H]2O[C@H](C)C[C@H](N(C)C)[C@@H]2O)[C@](C)(OC)C[C@@H](C)C(=O)[C@H](C)[C@@H](O)[C@]1(C)O` (stereo partly specified), 5.44 µM (active). As for `CN1CCN(CCCN2c3ccccc3Sc3ccc(C(F)(F)F)cc32)CC1`, the molecule was classed as inactive. On the same count and under the same terms, in the case of `Cc1nnc(C(C)C)n1C1C[C@H]2CC[C@@H](C1)N2CC[C@H](NC(=O)C1CCC(F)(F)CC1)c1ccccc1` (stereo partly specified) it was “inactive”.

The record behind these values is PubChem BioAssay AID1117299 (National Center for Advancing Translational Sciences (NCATS), 2015).
